The record followed here is ChEMBL document CHEMBL4513146, “CO-ADD screening of Karazin Kharkiv National University (Ukraine) compounds”.

One experiment concerns Klebsiella pneumoniae. Particulars: Concentration 32 ug.mL-1;; ASSAY_TEST Inhibition of Bacterial Growth; detection method Absorption (OD600); MEDIA CAMHB; plate type 384well; NBS; CORNING #3640; time 18 hr.
In another experiment the test system is Candida albicans. Particulars: Concentration 32 ug.mL-1; ASSAY_TEST Inhibition of Fungal Growth; detection method Absorption (OD530).
For a further experiment, the system named is Cryptococcus neoformans. Particulars: Concentration 32 ug.mL-1; ASSAY_TEST Inhibition of Fungal Growth; detection method Resazurin; Absorption (OD600-OD570); plate type 384well; NBS; CORNING #3640. Background: Alamar Blue is a resazurin reagent that responds to reducing activity.

The structures appear in SMILES notation. Measured potencies and affinities stand elsewhere.

In general, Inhibition refers to the change of the read-out against control, counted positive when it falls. In the case of `CCc1nnc2c(S(=O)(=O)N(Cc3ccc(F)cc3)c3cccc(Cl)c3)cccn12`, the Inhibition in the experiment on Klebsiella pneumoniae is 0.19%; with Candida albicans it was 5.46%; in the experiment with Cryptococcus neoformans, -7.67%.
The corresponding values for `COc1ccc(C)cc1NC(=O)Cn1nc2c3cc(-c4ccc(Cl)cc4)nn3ccn2c1=O` are 15.75%, -1.06% and -27.09%.
The corresponding values for `CCOC(=O)c1ccccc1NC(=O)Cn1c(=O)c2nnc(C(C)C)n2c2ccccc21` are 12%, 1.04% and -21.33%.
Take `CCCNC(=O)Cn1nc2cc(C)nc(Nc3cc(C)cc(C)c3)n2c1=O`: the Inhibition in the experiment with Klebsiella pneumoniae is listed as 18.12%; with Candida albicans, 5.03%; in the experiment with Cryptococcus neoformans it was -9.02%.
On to `COc1cccc(-n2ccn3c(SCc4cccc(C)c4)nnc3c2=O)c1`, for which the Inhibition in the experiment with Klebsiella pneumoniae is listed as 11.77%; in the experiment on Candida albicans, 3.62%; in the experiment with Cryptococcus neoformans it was -12.18%.
In the case of `CCOc1ccc(-n2ccn3c(SCC(=O)c4cc(C)c(C)cc4C)nnc3c2=O)cc1`, the Inhibition in the experiment with Klebsiella pneumoniae is reported as 2.47%; in the experiment with Candida albicans, 2.99%; in the experiment on Cryptococcus neoformans, -7.59%.
In the same order, the values of `Cc1oc(-c2ccc(OC(C)C)cc2)nc1CSc1nc2ccccc2n2c(C(C)C)nnc12` are -1.3%, 23.86% and -18.35%.
In the same order, the values of `O=S(=O)(c1ccc2nncn2c1)N(Cc1cc(F)cc(F)c1)c1ccc(F)cc1` are 7.07%, 0.51% and -5.99%.
`CCC(C)NC(=O)c1ccc2c(=O)n(C3CC3)c3nn(CC(=O)NC(C)C)c(=O)n3c2c1` (configuration not stated): the Inhibition in the experiment with Klebsiella pneumoniae is 17.09%; in the experiment with Candida albicans, -1.34%; with Cryptococcus neoformans, -38.88%.
In the same order, the values of `C=Cc1ccc(CN(c2ccc3c(c2)OCO3)S(=O)(=O)c2ccc3nncn3c2)cc1` are 11.26%, 1.71% and -6.68%.
The corresponding values for `CCCCOc1ccc(-c2cc3c4nnc(SCC(=O)Nc5cccc(C)c5C)n4ccn3n2)cc1` are 1.05%, -0.05% and -18.62%.
As to `COc1ccc(N2CCN(C(=O)Cn3nc4ccc(-c5ccc(Cl)cc5)nn4c3=O)CC2)cc1`, the Inhibition in the experiment on Klebsiella pneumoniae is -0.61%; in the experiment on Candida albicans, 7.77%; with Cryptococcus neoformans, -9.26%.
As for `O=C(Cn1nc2c3cc(-c4ccccc4)nn3ccn2c1=O)N1CCN(c2ccccc2F)CC1`, the Inhibition in the experiment with Klebsiella pneumoniae was 9.85%; in the experiment with Candida albicans, 1.75%; in the experiment with Cryptococcus neoformans it was -28.45%.
In the same order, the values of `Cc1ccc(NC(=O)Cn2nc3ccc(SCc4ccc(Cl)cc4)nn3c2=O)cc1` are -9.13%, 7.44% and -7.75%.
The corresponding values for `COc1ccc(NC(=O)Cn2nc3c4cc(-c5ccc(C)cc5)nn4ccn3c2=O)cc1Cl` are -5.12%, 9.96% and -15.26%.
In the same order, the values of `Cc1ccc(NC(=O)Cn2nc3ccc(SC(C)(C)C)nn3c2=O)cc1C` are 8.45%, 5.53% and -7.37%.
On to `C=Cc1ccc(CN(c2cccc(Cl)c2)S(=O)(=O)c2cccn3c(C)nnc23)cc1`, for which the Inhibition in the experiment with Klebsiella pneumoniae is listed as 6.94%; with Candida albicans, 1.33%; with Cryptococcus neoformans, -16.09%.
The corresponding values for `Cc1ccc(C)c(C(=O)CSc2nnc3c(=O)n(-c4ccc(F)c(F)c4)ccn23)c1` are 16.06%, 4.02% and -10.11%.
Consider `COc1ccccc1N1CCN(C(=O)Cn2nc3ccc(-c4ccc(Cl)cc4)nn3c2=O)CC1`, for which the Inhibition in the experiment with Klebsiella pneumoniae is 12.66%; with Candida albicans it was -1.54%; in the experiment on Cryptococcus neoformans it was -12.15%.
In the same order, the values of `CCc1nnc2ccc(S(=O)(=O)N(Cc3cccc(OC)c3)c3cccc(F)c3)cn12` are 10.63%, 2.06% and -7.44%.
The corresponding values for `Cc1cccc(Sc2nc3ccccc3n3c(=O)n(CC(=O)Nc4c(C)cc(C)cc4C)nc23)c1` are 10.9%, 0.56% and -23.88%.
Turning to `COc1ccc(-c2cc3c4nnc(SCC(=O)Nc5ccc(C#N)cc5)n4ccn3n2)cc1`, the Inhibition with Klebsiella pneumoniae was 5.83%; in the experiment on Candida albicans, 1.48%; with Cryptococcus neoformans, -17.71%.
The corresponding values for `CCOc1ccc(-n2ccn3c(SCC(=O)c4ccccc4)nnc3c2=O)cc1` are 1.87%, 12.91% and -3.51%.
The corresponding values for `COc1ccccc1-n1ccn2c(SCC(=O)Nc3ccc4c(c3)OCCO4)nnc2c1=O` are 16.4%, 6.52% and -7.16%.
`CCOc1ccccc1NC(=O)Cn1nc2c(N3CCN(c4ccccc4)CC3)nccn2c1=O`: the Inhibition in the experiment with Klebsiella pneumoniae is recorded as 5.33%; in the experiment on Candida albicans it was 7.24%; in the experiment with Cryptococcus neoformans it was -7.83%.
In the same order, the values of `COC(=O)c1ccccc1NC(=O)Cn1nc2c(Oc3ccc(C)cc3)nccn2c1=O` are 2.12%, -2.14% and -10.13%.
The corresponding values for `COCCCNC(=O)CSc1nnc2c(=O)n(Cc3ccc(F)cc3)ccn12` are 13.69%, 2.6% and -25.66%.
In the same order, the values of `CCc1ccc(N(Cc2ccccc2)S(=O)(=O)c2cccn3c(C)nnc23)cc1` are 5.96%, -1.36% and -9.98%.
Consider `CCCc1nnc2c(=O)n(CC(=O)Nc3ccc(Br)cc3F)c3ccccc3n12`, for which the values for the Inhibition with Klebsiella pneumoniae, in the experiment on Candida albicans and in the experiment with Cryptococcus neoformans were -10.52%, 6.6% and -24.08%, respectively.
In the same order, the values of `CCCCOc1ccc(-c2cc3c4nnc(SCC(=O)Nc5ccc(CC)cc5)n4ccn3n2)cc1` are 9.73%, 2.18% and -11.7%.
`Cc1c(Cl)cccc1-n1ccn2c(SCC(=O)c3c[nH]c4ccccc34)nnc2c1=O`: the Inhibition is recorded as 3.37% in the experiment with Klebsiella pneumoniae, 2.26% in the experiment with Candida albicans and -4.72% in the experiment on Cryptococcus neoformans.
For `CCOc1ccccc1NC(=O)Cn1nc2c3c4c(sc3ncn2c1=O)CCCC4`, the Inhibition is 2.08% with Klebsiella pneumoniae, 2.9% in the experiment on Candida albicans and -12.75% in the experiment with Cryptococcus neoformans.
In the same order, the values of `CCc1ccc(NC(=O)Cn2nc3n(Cc4ccco4)c(=O)c4sccc4n3c2=O)cc1` are -2.12%, 5.72% and -17.39%.
For the molecule `CCCCOc1ccc(-c2cc3c4nnc(SCC(=O)Nc5ccc(C)c(F)c5)n4ccn3n2)cc1`, the results for the Inhibition in the experiment on Klebsiella pneumoniae, in the experiment on Candida albicans and in the experiment on Cryptococcus neoformans were 6.88%, 11.03% and -15.89%, respectively.
The corresponding values for `CCc1ccc(N(Cc2ccc(Cl)cc2)S(=O)(=O)c2cccn3c(C)nnc23)cc1` are -1.79%, 3.63% and -5.55%.
In the same order, the values of `CCOC(=O)c1ccc(NC(=O)Cn2nc3ccc(SC(C)(C)C)nn3c2=O)cc1` are 7.26%, 5.28% and -37.99%.
Consider `CCCc1nnc2c(=O)n(CC(=O)N3CCCc4ccccc43)c3ccccc3n12`, for which the figures for the Inhibition in the experiment on Klebsiella pneumoniae, in the experiment with Candida albicans and in the experiment on Cryptococcus neoformans were 7.45%, 0.04% and -21.26%, respectively.
In the same order, the values of `O=C(Cn1nc2c(Oc3ccc(Cl)cc3)nccn2c1=O)Nc1ccc2c(c1)OCO2` are 8.17%, 2.32% and -10.77%.
In the case of `COc1cccc(Oc2nccn3c(=O)n(CC(=O)NCc4ccc(SC)cc4)nc23)c1`, the Inhibition with Klebsiella pneumoniae is recorded as 15.38%; in the experiment on Candida albicans it was 2.58%; in the experiment on Cryptococcus neoformans, -5.89%.
In the same order, the values of `CC(C)c1ccc(NC(=O)Cn2nc3c(SCc4ccccc4)nccn3c2=O)cc1` are 2.82%, 10.67% and -15.97%.
In the same order, the values of `COc1ccc(NC(=O)c2ccc3nn(CC(=O)Nc4cccc(SC)c4)c(=O)n3c2)cc1` are -1.25%, 7.63% and -24.03%.
In the case of `Cc1ccc(NC(=O)Cn2nc3cc(C)nc(Nc4ccc(F)cc4)n3c2=O)cc1`, the figures for the Inhibition with Klebsiella pneumoniae, with Candida albicans and with Cryptococcus neoformans were 11.23%, 3.22% and -24.95%, respectively.
For `Cc1ccc(NC(=O)Cn2nc3c(N4CC(C)CC(C)C4)nccn3c2=O)c(F)c1` (configuration not stated), the Inhibition in the experiment with Klebsiella pneumoniae is 10.72%; in the experiment with Candida albicans, 3.58%; in the experiment on Cryptococcus neoformans, -9.98%.
In the same order, the values of `CC(C)Cn1c(=O)c2sccc2n2c(=O)n(Cc3cccc(Br)c3)nc12` are 8.23%, -0.42% and -24.19%.
Turning to `CCc1nnc2c(S(=O)(=O)N(Cc3cccc(F)c3)c3cccc(C)c3)cccn12`, the Inhibition in the experiment with Klebsiella pneumoniae is reported as 4.33%; with Candida albicans it was 0.97%; with Cryptococcus neoformans, -1.17%.
In the same order, the values of `CCN(C(=O)CSc1nnc2c3cc(-c4ccc(OC)cc4)nn3ccn12)c1ccccc1` are 4.95%, 2.01% and -1.74%.
The corresponding values for `Cc1cc(C)c(NC(=O)Cn2nc3c4cc(-c5ccc(C)c(C)c5)nn4ccn3c2=O)c(C)c1` are 5.52%, -0.89% and -17.51%.
With `CCOc1ccc(-n2ccn3c(SCC(=O)c4c(C)[nH]c5ccccc45)nnc3c2=O)cc1`, the Inhibition is listed as 3.78% in the experiment on Klebsiella pneumoniae, 2.22% with Candida albicans and -13.8% with Cryptococcus neoformans.
For the molecule `CCOC(=O)c1ccc(NC(=O)Cn2nc3ccc(S(=O)(=O)C(C)(C)C)nn3c2=O)cc1`, the Inhibition in the experiment on Klebsiella pneumoniae was 4.44%; with Candida albicans, 15.58%; with Cryptococcus neoformans, -19.66%.
In the same order, the values of `CCCN(C)c1nccn2c(=O)n(CC(=O)Nc3ccc(Br)cc3)nc12` are 7.69%, 3.8% and -7.69%.
In the same order, the values of `Cc1ccc(C)c(Cn2nc3ccc(-c4ccc(C)c(C)c4)nn3c2=O)c1` are 12.73%, 1.53% and -14.79%.
In the same order, the values of `COc1ccccc1CNC(=O)CSc1nnc2c3cc(-c4ccc(C)cc4)nn3ccn12` are -1.35%, -1.83% and -12.39%.
For the molecule `O=C(CSc1nnc2c(=O)n(-c3ccccc3)ccn12)Nc1ccc(F)cc1F`, the Inhibition in the experiment on Klebsiella pneumoniae was 1.13%; in the experiment on Candida albicans it was 1.82%; with Cryptococcus neoformans, -4.59%.
For the molecule `Cc1nnc2c(S(=O)(=O)N(Cc3ccc(F)cc3)c3ccc(F)c(F)c3)cccn12`, the values for the Inhibition in the experiment on Klebsiella pneumoniae, with Candida albicans and with Cryptococcus neoformans were 11.53%, 8.25% and -10.38%, respectively.
In the case of `CCc1ccc(N(Cc2ccccc2F)S(=O)(=O)c2cccn3c(CC)nnc23)cc1`, the Inhibition with Klebsiella pneumoniae was 6.04%; in the experiment on Candida albicans it was 4.59%; in the experiment with Cryptococcus neoformans, -5.13%.
The corresponding values for `C=Cc1ccc(CN(c2ccc(F)c(F)c2)S(=O)(=O)c2cccn3cnnc23)cc1` are 8.42%, 2.5% and -8.63%.
In the same order, the values of `CC(=O)Nc1ccc(NC(=O)CSc2nc3ccccc3n3cnnc23)cc1` are 2.19%, 32.46% and -15.75%.
For `O=S(=O)(c1ccc2nncn2c1)N(Cc1cccc(F)c1)c1cc(F)cc(F)c1`, the Inhibition with Klebsiella pneumoniae was 12.28%; in the experiment on Candida albicans it was 4.13%; in the experiment on Cryptococcus neoformans it was -6.89%.
The corresponding values for `Cc1cccc(Oc2nccn3c(=O)n(CC(=O)N4CCN(c5ccc(F)cc5)CC4)nc23)c1C` are 7.83%, -1.43% and -7.63%.
